The results in this text go back to PubChem BioAssay (NCI).

The subject of the assay is MDA-MB-468 breast. As to the kind of experiment: NCI-60 one-dose screen, 48 h (100 = growth as untreated, 0 = no growth, -100 = all killed). The conditions noted are these: 10 µM unless noted.

“And” between values parts separate entries of the source, which are not always exact repeats. Equal values may be shown once. Compounds without any hit were thinned out: in the full panel of roughly 83,000, 20% have a hit.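 Compound tested at a single concentration for 48 hours in 96-well plates; a percent growth value below 10 was scored as active.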 More than one record can exist for a structure, and the calls need not agree. The source made the active and inactive calls.

With `Nc1nc(Cl)cc(=O)n1Cc1ccccc1`, the growth is 97.3% (inactive).
Regarding `O=C1C(Cl)=C(NCCCN(CCCNC2=C(Cl)C(=O)c3ccccc3C2=O)C2=C(Cl)C(=O)c3ccccc3C2=O)C(=O)c2ccccc21`, the growth was -7.83% (active).
In the case of `COc1ccc(CCN2C(=O)CCSC2=S)cc1`, the growth was 10.7% (inactive).
Take `Nc1nc(N)c2cc(NCc3ccc(Cl)c(Cl)c3)ccc2n1`: the growth is -84.7% (active).
For `CC(Oc1ccc(C(=O)NS(=O)(=O)C(C)(C)C)cc1C(F)(F)F)c1ccc(Oc2ccccc2)cn1` (stereo not given), the growth is 71.8% (inactive).
Consider `N#C/C(=C\N1C(=O)/C(=C/c2cccc([N+](=O)[O-])c2)SC1=S)c1nc2ccccc2s1`, for which the growth is 81.7% (inactive).
Consider `C#C[C@]1(O)CC[C@H]2[C@@H]3CC=C4c5sc(-c6cccc(O)c6)nc5CC[C@]4(C)[C@H]3CC[C@@]21C`, for which the growth was 1.79% (active).
In the case of `Cc1cc(N=C2C=CC(=[N+](C)C)C=C2)c(N)cc1N`, the growth is 39.6% (inactive).
Consider `Cc1cc2c(-c3nc4ccccc4n3C)c(O)c(O)cc2c(O)c1-c1c(C)cc2c(-c3nc4ccccc4n3C)c(O)c(O)cc2c1O`, for which the growth was 35.7% (inactive).
Consider `Cc1c(C(=O)O)c(=O)n(-c2ccccc2)n1C`, for which the growth was 127% (inactive).
To `Nc1cc(C(=O)N/N=C\c2ccc(OC(F)F)c(OC3CCCC3)c2)nn1CC(O)c1ccccc1` (stereo not given) belongs 106% (inactive); to `CC(C)(C)C(=O)OCOP(=O)(OCOC(=O)C(C)(C)C)C1CCCN(OC(=O)c2ccccc2)C1=O` (stereo not given), 29.6% (inactive); to `CCN(CC)c1ccc(Nc2ccc(CC(=O)c3ccccc3)cc2)cc1`, 85.2% (inactive).
In the case of `Cc1nn2c(-c3nc4ccc(Cl)cc4[nH]3)c(-c3ccc(F)cc3)nc2s1` it was 102% (inactive); in that of `CCN1C(=O)N(CC)C2C1NN=c1s/c(=C\c3cccs3)c(=O)n12` (stereo not given), 15.3% (inactive); in that of `COc1cc(/C=N/n2c(CN3CCOCC3)nc3ccccc3c2=O)cc(OC)c1OC`, 109% (inactive).
Consider `CC(O)c1ncc(/C=C2\SC(=S)N(Cc3ccccc3)C2=O)s1` (stereo not given), for which the growth was 65.6% (inactive).
Take `CCCCC[C@H]1CC=C2C(=O)C(Cl)=C[C@@H]2CC=CCCCC(=O)O[C@@H](CCCCC)CC=C2C(=O)C(Cl)=C[C@@H]2CC=CCCCC(=O)O[C@@H](CCCCC)CC=C2C(=O)C(Cl)=C[C@@H]2CC=CCCCC(=O)O1`: the growth is 50.2% [8 µM] (inactive).
In the case of `O=C1C=CC(O)=CC1=P(c1ccccc1)(c1ccccc1)c1ccccc1` it was 92% (inactive).
Turning to `Cc1cccnc1NC(=S)Nc1ncccc1C`, the growth was 71.9% (inactive).
In the case of `COc1ccc(/C=C/C(=O)c2ccc([N+](=O)[O-])cc2)cc1` it was 94.4% (inactive); in that of `O=C1Nc2cc(Cl)ccc2/C1=C\c1ccc(OCc2ccc(Br)cc2F)cc1`, -37.8% (active); in that of `COc1ccc(/C=C/C(=O)c2c(C)nc3ccccc3c2/C=C/c2ccccc2)c(OC)c1`, 87% (inactive).
For the molecule `Brc1cccc(/C=N/Nc2nc(N/N=C/c3cccc(Br)c3)nc(N3CCOCC3)n2)c1`, the growth was 1.09% (active).
To `CCC1=C(c2ccc(OC)cc2)C(C)(C)Oc2cc(O)c(CN3CCCC3)cc21` belongs 69.5% (inactive); to `Oc1ccc(/C=C/c2ccccc2)cc1`, 81.3% (inactive).
Take `FC(F)(F)c1cc(Nc2cccc(Oc3ccc(NC4=NCCN4)nc3)c2)ccc1Cl`: the growth is -37.6% (active).
In the case of `COc1ccc2c(c1OC)CO[C@@H]2[C@H]1c2c(cc3c(c2OC)OCO3)CCN1S(=O)(=O)c1cn(C)cn1` it was 17.4% (inactive); in that of `Cc1ccc2[nH]c3ccccc3c2c1`, 100% (inactive).
To `N#CC1=C(N)Oc2c(c(N)nn2-c2ccccc2)C1c1ccc(Cl)cc1` (stereo not given) belongs 117% (inactive).
In the case of `C/C(=N\NC(=O)c1ccccc1O)c1cccc(/C(C)=N/NC(=O)c2ccccc2O)n1` it was 23.9% (inactive); in that of `CCN(CC)CCCNc1nc(C)cc(Nc2ccc3nc(C)cc(N)c3c2)n1`, 117% (inactive).
`Cc1ccc(/C=C(\C#N)n2nnc3cc(F)c(F)cc32)cc1`: the growth is 17.3% (inactive).
To `Cn1cc(-c2noc(-c3cn(C)c4ncc(F)cc34)n2)c2ccccc21` belongs 36.2% (inactive); to `Cc1cc2nc3c4ccc(Br)cc4n(CCN(C)C)c3nc2cc1C`, -6.68% (active); to `CCN1C(=O)N(CC)C2C1NN=c1s/c(=C\c3cccc(F)c3)c(=O)n12` (stereo not given), -21.8% (active).
To `c1ccc2nc(-c3ccc4ccccc4n3)ccc2c1` belongs 78.9% (inactive); to `Oc1ccc(-c2nn(-c3ccccc3)cc2-c2nc3ccccc3s2)cc1`, 90.1% (inactive).
In the case of `O=C(CCCSc1nc(-c2ccccc2)cc(-c2ccc(Cl)cc2)n1)NO` it was -43.9% (active).
Turning to `CC(C)(C)[Si](C)(C)OC1[C@@H](CNC(=O)NC(=O)CCl)O[C@@H](n2cnc3c(N)ncnc32)[C@H]1O[Si](C)(C)C(C)(C)C` (stereo not given in full), the growth was -2.45% (active).
In the case of `Cc1nc2cc(Nc3nc(N4CCCCC4)nc(N4CCOCC4)n3)ccc2n1Cc1ccccc1` it was 70.1% (inactive).
In the case of `COc1ccc(/C(C)=N/NC(=O)CSc2nc3ccccc3c(=O)n2Cc2ccc(S(N)(=O)=O)cc2)c(OC)c1` it was 93.9% (inactive).
In the case of `CN(C)c1ccc(-c2ccc3[nH]c(=O)nc(-c4ccccc4)c3c2)cn1` it was 42.4% (inactive); in that of `CN(C)C/C=C/C(=O)Nc1cc2c(Nc3cccc(Cl)c3F)ncnc2cc1OCCOC(F)F`, -44.6% (active); in that of `OCc1ncc(-c2ccccc2)s1`, 104% (inactive).
In the case of `CCOc1ccc(N2C(=O)CCSC2=S)cc1`, the growth was 97.1% (inactive).
In the case of `COc1ccc(Nc2nccc(Nc3ccc4[nH]ncc4c3)n2)cc1` it was 44% (inactive).
Take `Cc1cc(C)nc(NS(=O)(=O)c2ccc(Nc3ccc4c5c(n(CCCN(C)C)c(=O)c4c3)-c3ccccc3C5=O)cc2)n1`: the growth was 111% (inactive).
In the case of `O=c1c(/C=C/c2c(O)ccc3ccccc23)nnc2sc(-c3cccc([N+](=O)[O-])c3)nn12` it was 40.9% (inactive); in that of `CSc1nc(O)c(-c2ccccc2)c(=O)[nH]1`, 99.1% (inactive).
In the case of `CCCCCCCO` it was 96.4% (inactive); in that of `CCCCCCNc1cc(C)nc2ccc(OC)cc12`, -10.9% (active); in that of `CN1C(=O)N(C)C2C1NN=c1s/c(=C\c3ccc([N+](=O)[O-])cc3)c(=O)n12` (stereo not given), 53.4% (inactive).
To `CN(C)c1ccc(-c2cc(-c3c[nH]c4ccccc34)nc(N)c2C#N)cc1` belongs 39.7% (inactive); to `CCN(CC)c1ccc(/C=C/C2=[N+](C)c3ccccc3C2(C)C)cc1`, 20.4% (inactive); to `Cc1onc(-c2c(F)cccc2Cl)c1-c1ncc(-c2ccc(Cl)cc2)o1`, 66.2% (inactive) and 23.7% (inactive).
With `O=C(CN1C(=O)S/C(=C\C(Cl)=C\c2ccccc2)C1=O)NCCCn1ccnc1`, the growth was -28.2% (active).
In the case of `CSc1nc2c(c(=O)[nH]1)C1(C(=O)Nc3ccccc31)c1c(nc(SC)[nH]c1=O)N2` it was 93.1% (inactive).
In the case of `CC[C@H](Nc1ncnc2nc[nH]c12)c1nc2cccc(F)c2c(=O)n1-c1ccccc1` it was 3.98% (active); in that of `C=C1C(=O)O[C@H]2[C@H]1CC/C(C(=O)NCCOCCOCC(=O)Nc1ccc(OC)c(C(N)=O)c1O)=C\CC[C@@]1(C)O[C@@H]21`, 77.8% (inactive).
With `NNC(=O)c1nc(N)n(-c2ccc(S(N)(=O)=O)cc2)n1`, the growth is 108% (inactive).
In the case of `Cc1cc(N=Nc2ccc(C)c(N=Nc3cc(C)c(N)cc3N)c2)c(N)cc1N` it was 96.7% (inactive) and 60.3% (inactive); in that of `COc1ccc2c(c1)nnc1c3cccnc3[nH]c21`, -92.6% (active).
Turning to `O=c1cn[nH]c2ccc(Br)cc12`, the growth was 109% (inactive).
`CC(C)c1ccc2c(c1)CC[C@H]1[C@](C)(C(=O)OCC#CCN3CCCC3)CCC[C@]21C`: the growth is 52.4% (inactive).
Take `CSc1ccc(-c2ccccc(=O)c2O)cc1`: the growth is 11.5% (inactive).
In the case of `CCN1C(=O)N(CC)C2C1NN=c1s/c(=C\c3ccccn3)c(=O)n12` (stereo not given) it was -26.9% (active); in that of `CN1CCN(Cc2ccc(NC(=O)c3ccc(C#N)c(C#Cc4cnc(N)c5ncccc45)c3)cc2C(F)(F)F)CC1`, 98% (inactive); in that of `Cn1cnc([N+](=O)[O-])c1/C=C1\Oc2ccc(Cl)cc2C1=O`, 79.8% (inactive).
For the molecule `Cc1cc(C)c2c(c1)N(C)c1ncnc(-n3c(C)nc4cc(C)ccc43)c1CC2C` (stereo not given), the growth is 3.92% (active).
To `O=c1cc(CNc2cc(F)cc(F)c2)c2ccc(I)cc2[nH]1` belongs 19% (inactive); to `O=C(CO)C(O)C(O)C(O)C(O)CO` (stereo not given), -18.1% (active) and 102% (inactive).
With `CC(C)(C)n1cc(-c2ccnc(NCCNS(=O)(=O)c3ccc(Cl)cc3)c2)c(-c2cccc(O)c2)n1`, the growth is 32.6% (inactive).
To `O=C(O)CNS(=O)(=O)c1ccc(OCCOc2ccc(S(=O)(=O)NCC(=O)O)cc2)cc1` belongs 97.7% (inactive).
As for `CC(=O)Nc1ccc(S(=O)(=O)Cl)cc1`, the growth is 95% (inactive).
To `COC(=O)CC(=O)C(=O)OC` belongs 95.3% (inactive).
To `Cn1c(=O)c2c(nc3n2CCN(CCc2ccc(OCCN4CCOCC4)cc2)C3)n(C)c1=O` belongs 97.9% (inactive).
In the case of `CCN(CC)CCOC(=O)c1cccnc1` it was 94.9% (inactive); in that of `COc1cccc(-c2nc(-c3ccc(NC(=O)c4ccccc4)cc3)[nH]c2-c2ccnc(Br)c2)c1`, 28.8% (inactive); in that of `Cc1nn(-c2cc(NC3CCC(O)CC3)c3c(=O)[nH]c(CCC(F)(F)F)cc3c2)c2c1C(=O)CC(C)(C)C2` (stereo not given), 5.19% (active).
In the case of `COc1ccc(/C=C(\C#N)n2nnc3cc(F)c(F)cc32)cc1`, the growth was 8.69% (active).
To `ClCc1cccc(CSc2ncnc3c2ncn3Cc2cccc(CCl)c2)c1` belongs -89.3% (active); to `CN(C)CCCC(C#N)c1ccccc1` (stereo not given), 108% (inactive).
In the case of `Cc1cc(O)c(C(C)(C)C)cc1Sc1cc(C(C)(C)C)c(O)cc1C`, the growth is 67.2% (inactive).
Regarding `O=[N+]([O-])c1cnc(Sc2ccncn2)c([N+](=O)[O-])c1`, the growth was -44.4% (active).
